Screening results deposited in PubChem by Broad Institute.
This excerpt belongs to a sample that is enriched for hits.
NOMO-1 viab: NOMO-1 AML cell viability reduction, primary screen, STK33 inhibitor project, CellTiter-Glo luminescence. inhibition, % (no concentration beside the values). hit rate 7.5% among 37,000. NOMO-1 AML viability, 72 h; in the data active = inhibition above about 80%; inconclusive = no clear call, values can overlap the other calls
STK33 kin inh: STK33 kinase inhibitors, primary screen, biochemical, luminescence, ADP-Glo, MBP substrate; hit rate 0.44% among 27,000; inhibition, % at 12.5 µM; Serine/threonine-protein kinase 33 (Homo sapiens), Q9BYT3; in the data active = inhibition above about 20%; inconclusive = no clear call, values can overlap the other calls
Target sequence (Q9BYT3 whole entry, looked up): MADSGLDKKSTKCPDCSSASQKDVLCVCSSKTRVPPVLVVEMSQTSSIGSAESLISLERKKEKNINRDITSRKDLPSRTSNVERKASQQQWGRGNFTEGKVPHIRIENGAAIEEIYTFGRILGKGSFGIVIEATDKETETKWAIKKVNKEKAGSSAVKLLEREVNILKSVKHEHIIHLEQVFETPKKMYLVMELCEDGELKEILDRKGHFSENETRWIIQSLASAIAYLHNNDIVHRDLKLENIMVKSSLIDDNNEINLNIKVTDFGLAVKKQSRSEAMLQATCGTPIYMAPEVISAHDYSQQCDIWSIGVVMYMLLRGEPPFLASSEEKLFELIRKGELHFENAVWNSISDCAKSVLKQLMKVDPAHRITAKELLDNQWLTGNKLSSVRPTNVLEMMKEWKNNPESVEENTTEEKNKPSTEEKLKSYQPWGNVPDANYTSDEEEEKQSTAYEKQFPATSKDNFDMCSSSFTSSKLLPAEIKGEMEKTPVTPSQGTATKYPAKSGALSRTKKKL
p53 PUMA act: mutant p53 pathway re-activators, primary screen, cell-based, SW480, luciferase, single point, HTS; SW480 PUMA-promoter luciferase, p53 mutant reactivation; activation, % at 9.98 µM; hit rate 1.5% among 28,000; AID 624151, 2012; in the data active = activation above about 52%; inconclusive = no clear call, values can overlap the other calls
MITF inh: inhibitors of MITF, primary screen, MITF inhibitor project, cell-based, luminescence; TRPM1 promoter luciferase, 24 h; hit rate 0.28% among 37,000; inhibition, % (test concentration not listed); in the data active = inhibition above about 85%; inconclusive = no clear call, values can overlap the other calls; inactive = below about 68%;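 note: human melanocyte line stably carrying TRPM1 promoter luciferase reporter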
* hit, by the source's call.

Results for C[C@@H]1CN([C@@H](C)CO)C(=O)Cc2cc(NC(=O)C3CCCCC3)ccc2O[C@@H]1CN(C)Cc1ccc(Oc2ccccc2)cc1 ?
NOMO-1 viab: 94.6*; MITF inh: 9.8

Results for C[C@H]1CN([C@@H](C)CO)C(=O)c2cc(NC(=O)Nc3ccc(C(F)(F)F)cc3)ccc2O[C@@H]1CN(C)S(=O)(=O)c1cccs1 ?
NOMO-1 viab: 93.9*; MITF inh: 66.8

What do the screens show for `Cc1ccc2nc(-c3ccc(NC(=O)CN4C(=O)c5ccccc5C4=O)cc3)sc2c1`?
NOMO-1 viab: 16.3; STK33 kin inh: 0.9; p53 PUMA act: 19.0; MITF inh: 6.3

Results for C[C@H](CO)N1C[C@H](C)[C@@H](CN(C)Cc2ccc(Cl)c(Cl)c2)Oc2c(NC(=O)Nc3cccc4ccccc34)cccc2C1=O ?
NOMO-1 viab: 115.2*; MITF inh: 26.9

How did C[C@@H]1CN([C@@H](C)CO)C(=O)c2cccc(NC(=O)Nc3ccc(F)cc3)c2O[C@H]1CN(C)Cc1ccc(C(=O)O)cc1 do in these assays?
NOMO-1 viab: 18.5; p53 PUMA act: 7.0; MITF inh: -3.6

What do the screens show for `Cc1c(Br)ccc(NC(=O)CSc2nnc(-c3ccc(Cl)cc3)n2C)c1C`?
NOMO-1 viab: 32.6; STK33 kin inh: 2.2; p53 PUMA act: 106.7*; MITF inh: -66.7

Results for COc1ccccc1-n1c(SCC(=O)N(c2ccccc2)c2ccccc2)nc2ccccc2c1=O ?
NOMO-1 viab: 32.5; STK33 kin inh: 1.1; p53 PUMA act: -12.0; MITF inh: -4.0

Results for CC(C(=O)Oc1cccc2cccnc12)N1C(=O)c2ccccc2C1=O (configuration not stated) ?
NOMO-1 viab: 127.3*; STK33 kin inh: -1.9; p53 PUMA act: -14.4; MITF inh: -19.3

What do the screens show for `CSCCC(Nc1ncnc2sc3c(c12)CCCC3)C(=O)O` (configuration not stated)?
NOMO-1 viab: -4.6; STK33 kin inh: 0.7; p53 PUMA act: -8.6; MITF inh: -11.8

Results for C=Cc1c(S(C)(=O)=O)sc(C(=O)Oc2ccccc2)c1C ?
NOMO-1 viab: 14.2; STK33 kin inh: -0.3; MITF inh: -8.0

How did Cc1cc(C)nc(SCC(=O)c2c(C)[nH]c3ccccc23)n1 do in these assays?
NOMO-1 viab: -15.7; STK33 kin inh: 1.9; p53 PUMA act: 39.8; MITF inh: -28.9

How did C/C=C(/C)C(=O)OC1c2c(ccc3ccc(=O)oc23)OC(C)(C)C1OC(=O)/C(C)=C\C (configuration not stated) do in these assays?
NOMO-1 viab: 111.4*; STK33 kin inh: -1.9; p53 PUMA act: 7.4; MITF inh: 29.8

Results for C[C@H]1CN([C@@H](C)CO)C(=O)c2cccc(N(C)C)c2O[C@H]1CN(C)Cc1ccc(C(=O)Nc2ccccc2N)cc1 ?
NOMO-1 viab: 126.5*; MITF inh: 12.2

Results for COc1c(O)c2c(=O)cc(OC)c3c4c(OC)cc(=O)c5c(O)c(OC)c(C[C@@H](C)OC(=O)c6ccccc6)c(c(c1C[C@@H](C)OC(=O)Oc1ccc(O)cc1)c23)c54 ?
NOMO-1 viab: 141.6*; STK33 kin inh: 0.1; p53 PUMA act: -75.6; MITF inh: 74.3

How did O=C(/C=C/c1ccc(O)cc1)OC[C@H]1O[C@@H](O[C@@H]2OC=C[C@H]3[C@H](O)[C@@H]4O[C@]4(CO)[C@@H]23)[C@H](O)[C@@H](O)[C@@H]1O do in these assays?
NOMO-1 viab: 3.0; STK33 kin inh: -2.1; p53 PUMA act: 6.0; MITF inh: -15.7

Results for C[C@H]1CN([C@@H](C)CO)C(=O)Cc2cc(NC(=O)Nc3ccc(C(F)(F)F)cc3)ccc2O[C@H]1CN(C)Cc1ccc(C(F)(F)F)cc1 ?
NOMO-1 viab: 136.1*; STK33 kin inh: -2.4; MITF inh: 34.4

Results for COc1ccc(NC(=O)CSc2nnc(C)s2)c([N+](=O)[O-])c1 ?
NOMO-1 viab: 4.8; STK33 kin inh: -2.0; p53 PUMA act: 1.7; MITF inh: -17.9

How did Cc1cc(C)c(C#N)c(SCC(=O)Nc2ccc(C(N)=O)cc2)n1 do in these assays?
NOMO-1 viab: 11.1; STK33 kin inh: -2.6; p53 PUMA act: 105.3*; MITF inh: -65.3

Results for COC(=O)C1=CO[C@@H](O[C@@H]2O[C@H](CO)[C@@H](O)[C@H](O)[C@H]2O)[C@H]2[C@@H]1C=CC21C=C([C@H](C)OC(=O)/C=C/c2ccc(O)cc2)C(=O)O1 (some centres not stated) ?
NOMO-1 viab: 9.5; STK33 kin inh: -2.6; MITF inh: 9.4

Results for CC1(C)C(=O)N=C2c3ccccc3C(=O)C(=O)C21 (configuration not stated) ?
p53 PUMA act: -89.0

What do the screens show for `C[C@@H]1CN([C@@H](C)CO)C(=O)c2cc(NC(=O)Nc3ccc(C(F)(F)F)cc3)ccc2O[C@@H]1CN(C)S(=O)(=O)c1cccs1`?
NOMO-1 viab: 108.6*; STK33 kin inh: 2.8; MITF inh: 43.0

What do the screens show for `C[C@@H]1CN([C@H](C)CO)C(=O)Cc2cc(NC(=O)NC3CCCCC3)ccc2O[C@H]1CN(C)Cc1ccc(C(F)(F)F)cc1`?
NOMO-1 viab: 93.4*; STK33 kin inh: 9.0; MITF inh: 20.4

How did C[C@@H]1CN([C@@H](C)CO)C(=O)Cc2cc(NS(C)(=O)=O)ccc2O[C@@H]1CN(C)Cc1ccc(Cl)c(Cl)c1 do in these assays?
NOMO-1 viab: 6.4; STK33 kin inh: 1.6; p53 PUMA act: 4.6; MITF inh: 1.1

Results for CNc1cc2ncnc(Nc3cccc(Br)c3)c2cc1N ?
NOMO-1 viab: 96.6*; STK33 kin inh: 3.0; p53 PUMA act: 2.7; MITF inh: -5.0

How did O=C1Nc2ccc(Br)cc2/C1=C/c1cc2c([nH]1)CCCC2 do in these assays?
NOMO-1 viab: 69.2; STK33 kin inh: 71.5*; p53 PUMA act: 9.2; MITF inh: -33.8

What do the screens show for `Cc1cc(C)nc(SCC(O)COc2ccc(Cl)cc2)n1` (configuration not stated)?
NOMO-1 viab: -3.4; STK33 kin inh: -4.2; p53 PUMA act: 16.5; MITF inh: -5.3

Results for C[C@@H]1CN([C@H](C)CO)C(=O)Cc2cc(NC(=O)Nc3ccc(C(F)(F)F)cc3)ccc2O[C@@H]1CN(C)Cc1ccc(Cl)c(Cl)c1 ?
NOMO-1 viab: 79.3; STK33 kin inh: 0.9; MITF inh: 3.3

Results for O=C(CNS(=O)(=O)c1cc(Cl)ccc1Cl)Nc1ccc2c(c1)OCCO2 ?
NOMO-1 viab: 4.7; STK33 kin inh: -2.2; p53 PUMA act: -2.0; MITF inh: -28.2

How did COC(=O)c1cc(NC(=O)CN(c2cc(Cl)c(Cl)cc2Cl)S(C)(=O)=O)ccc1Cl do in these assays?
NOMO-1 viab: 133.0*; STK33 kin inh: 2.0; p53 PUMA act: -1.7; MITF inh: 25.9

How did Cc1ccc(-c2nc3ccccc3s2)cc1NC(=O)COc1ccccc1 do in these assays?
NOMO-1 viab: 27.7; STK33 kin inh: 7.1; p53 PUMA act: 54.4*; MITF inh: 5.9

Results for C=CC1(C)C[C@H](OC(=O)C(C)CO)[C@H]2C(=C)C(=O)O[C@@H]2C1C(=C)CO (some centres not stated) ?
NOMO-1 viab: 115.5*; STK33 kin inh: -5.9; p53 PUMA act: -22.0; MITF inh: 4.6

Results for COc1cccc(NC(=O)CN(c2cc(Cl)c(Cl)cc2Cl)S(C)(=O)=O)c1 ?
NOMO-1 viab: 40.4; STK33 kin inh: -2.1; p53 PUMA act: -4.8; MITF inh: 10.3

What do the screens show for `C[C@H](CO)N1C[C@H](C)[C@@H](CN(C)Cc2ccc(C(=O)Nc3ccccc3N)cc2)Oc2c(NC(=O)Nc3ccc(F)cc3)cccc2C1=O`?
NOMO-1 viab: 125.5*; MITF inh: -19.0
